From PubChem BioAssay AID493191 (Broad Institute, 2011)
Screen size: about 1,300 compounds; about 330 (25%) were called active. The rule behind the calls is not given here. A selection follows. Potency and affinity values are given separately.

Test: growth inhibition of MALME3 cells – cell-based, CellTiter-Glo, cherry-picked, orthogonal assay for MITF inhibitor project, dose response (AID 493191)
Conditions: MALME3 melanoma viability, CellTiter-Glo luminescence, 24 h; series mostly up to 35 µM; activity change, negative = inhibition: at the top concentration

Row | Structure (SMILES) | activity change, negative = inhibition
1 | O=C(Nc1ccccc1F)C(=O)Nc1cccc2ccccc12 | -0.168% (inactive)
2 | Cc1ccc2oc(C(Cl)(Cl)Cl)cc(=O)c2c1 | -14.9% (inactive)
3 | O=C(CSc1nnnn1-c1ccc(O)cc1)Nc1cccc(S(=O)(=O)N2CCCC2)c1 | -6.31% (inactive)
4 | O=C(CCl)Nc1cccc(S(=O)(=O)NC2=NCCCCC2)c1 | -33% (inactive)
5 | CC1CCN(c2nc3ccc(C(=O)O)cc3s2)CC1 | -11.3% (inactive)
6 | COc1ccc(C(=O)Nc2nc3ccc(OC)cc3s2)cc1 | 2.29% (inactive)
7 | COc1cccc(N2CCN(C(=O)c3ccc(CS(=O)c4ccccc4Cl)o3)CC2)c1 (configuration not stated) | 0.783% (inactive)
8 | O=C(c1ccc(F)cc1)N1CCC(c2ccccc2)C1 (configuration not stated) | 6.87% (inactive)
9 | CC(C)c1nnc(NC(=O)CCC2CCCCC2)s1 | -0.152% (inactive)
10 | COc1ccc2oc(=O)c(C(=O)Nc3ccccc3C)cc2c1 | -4.46% (inactive)
11 | c1ccc(OCc2nn3c(-c4ccccn4)nnc3s2)cc1 | 4.41% (inactive)
12 | Cc1ccc(-c2c[n+](Cc3ccc(Cl)cc3)c3n2CCC3)cc1 | -11.4% (inactive)
13 | COc1ccc(-c2c[n+](CC(=O)OC3CC(C)CCC3C(C)C)c3n2CCC3)cc1 (configuration not stated) | -48.5% (inactive)
14 | COc1ccc(N/N=C/c2c(C(=O)O)ccc3ccccc23)cc1 | -11.4% (inactive)
15 | Cc1ccc(COc2ccc(C)nc2[N+](=O)[O-])cc1 | 9.51% (inactive)
16 | CCc1cc(C=NC2CCCCC2)c(O)s1 | 2.76% (inactive)
17 | O=[N+]([O-])c1cc(Cl)cc(/C=N\Nc2ccccn2)c1O | -43.7% (inactive)
18 | COc1cc2c(c(OC)c1OC)-c1ccc(N(C)CC(OC)OC)c(=O)cc1[C@@H](NC(C)=O)CC2 | 20.4% (inactive)
19 | Cc1cc(N2CCOCC2)ccc1/C=C\[N+](=O)[O-] | -48.4% (inactive)
20 | O=C(Nc1ccc(Cl)cc1)C1C2CCCCC21 (configuration not stated) | -0.186% (inactive)
21 | COc1ccc(C(=O)NC(=O)Nc2cc(C)ccn2)cc1 | -25.7% (inactive)
22 | N/C(=N\OC(=O)c1ccccc1)c1ccccn1 | -32.2% (inactive)
23 | COCc1cc(C)nc2sc(C(=O)Nc3cccc(OC)c3)c(N)c12 | 6.83% (inactive)
24 | Cc1cccc2sc(N(CCCN(C)C)C(=O)c3nc4ccccc4s3)nc12 | -22.2% (inactive)

Row | Structure (SMILES) | activity change, negative = inhibition
25 | CC(=O)OCCCNc1cc(Sc2ccc(Cl)cc2)c2nonc2c1[N+](=O)[O-] | -45.4% (inactive)
26 | O=[N+]([O-])c1c(NCCCO)cc(Sc2ccc(Cl)cc2)c2nonc12 | -28.4% (inactive)
27 | CCC(=O)OCCNc1cc(Sc2nc3ccccc3[nH]2)c2nonc2c1[N+](=O)[O-] | -44.7% (inactive)
28 | O=C(Nc1ccccc1F)c1ccc2c(c1)OCO2 | -14.2% (inactive)
29 | COc1cccc(-c2nnc3n2N=C(C(C)(C)C)CS3)c1 | 1.74% (inactive)
30 | Cc1ccc(C2=NN(C(=O)CCl)C(c3cccs3)C2)o1 (configuration not stated) | -27.1% (inactive)
31 | C=C1C(=O)C=C[C@]2(C)C[C@@H]3OC(=O)[C@](C)(O)[C@H]3C[C@@H]12 | -38.6% (inactive)
32 | CNc1oc(/C=C/c2cccc(OC)c2)nc1C#N | -4.03% (inactive)
33 | CCCN1C(=O)c2ccc(C(=O)Nc3cc(C)ccc3O)cc2C1=O | -17.9% (inactive)
34 | NNC(=O)c1cc2ccccc2cc1O | -15% (inactive)
35 | CCn1c(=O)c(C(=O)NCc2ccccc2Cl)c(O)c2ccccc21 | -5.21% (inactive)
36 | Cn1c(=O)c([N+](=O)[O-])c(-n2ccnc2)c2ccccc21 | 3.26% (inactive)
37 | COc1cc([N+](=O)[O-])cc(/C=N/NC(=O)c2ccc(NC(=O)c3ccc(C)cc3)cc2)c1O | -29.5% (inactive)
38 | CCOc1cc(NC(=O)CCl)c(OCC)cc1NC(=O)CCl | -11.9% (inactive)
39 | O=C(O)c1cccc(NC(=S)N/N=C/c2ccccn2)c1 | 0.21% (inactive)
40 | O=C(NC1CCCCC1)C(c1cccnc1)N(C(=O)CCl)c1ccc(F)cc1 (configuration not stated) | -45.1% (inactive)
41 | COc1cc2c(cc1OC)C(C)N(S(=O)(=O)c1cnc(Cl)c(Cl)c1)CC2 (configuration not stated) | -24.5% (inactive)
42 | COc1cc(CN2CCC(C(N)=O)CC2)ccc1OCc1ccccc1 | -2.67% (inactive)
43 | Cc1cc(C)c(C#N)c(SCc2nnc(-c3ccccc3)o2)n1 | 6.74% (inactive)
44 | O=C(NC1CCCCC1)c1cc2cc(Br)ccc2o1 | 8.76% (inactive)
45 | COc1cc2c(c(OC)c1OC)-c1ccc(OC)c(=O)cc1C(NC(C)=O)CC2 (configuration not stated) | 7.87% (inactive)
46 | O=C(C[n+]1cc(-c2ccc(F)cc2)n2c1CCC2)c1cccs1 | 8.22% (inactive)
47 | Cc1nc(SCC(=O)Nc2ccc(CN3CCCC3)cc2)c2c(C)c(C)sc2n1 | -48.9% (inactive)
48 | O=C(CCl)Nc1ccc(Sc2ccc(NC(=O)CCl)cc2)cc1 | -7.9% (inactive)

Row | Structure (SMILES) | activity change, negative = inhibition
49 | Cc1ccc2cc(NC(=O)Cc3ccccc3)ccc2n1 | -6.29% (inactive)
50 | O=C(CCl)Nc1ccc(-c2ccccc2)cc1 | -37.2% (inactive)
51 | Cc1cccc(OCC(=O)Nc2cccc(O)c2)c1 | 4.34% (inactive)
52 | COc1cccc(NC(=O)c2cc3ccccc3cc2OC)c1 | -22.4% (inactive)
53 | COc1ccc(-c2cc(-c3ccc(OC)c(OC)c3)n[nH]2)c(O)c1 | 2.12% (inactive)
54 | CCCOC(=O)c1ccc(NC(=O)C2CCCO2)cc1 (configuration not stated) | 11.7% (inactive)
55 | CC1=NC(=O)C(N=Nc2cccc(C(=O)O)c2)N1c1ccccc1 (configuration not stated) | 2.56% (inactive)
56 | Cc1ccc(-c2c[n+](Cc3ccc(Cl)c(Cl)c3)c3n2CCC3)cc1 | -44.3% (inactive)
57 | Cc1oc(=O)c(NC(=O)c2ccccc2)cc1C(=O)c1ccccc1 | 2.83% (inactive)
58 | Cc1cc(C)c2c(N)c(C(=O)N/N=C/c3ccccc3)sc2n1 | 7.24% (inactive)
59 | Cc1cc(C)c2nc3nc(C)cc(C)c3c(N)c2c1 | -10.5% (inactive)
60 | Cn1nnnc1Sc1ncnc2scc(-c3ccc(F)cc3)c12 | -30.6% (inactive)
61 | Cn1nnnc1Sc1ncnc2scc(-c3ccsc3)c12 | -2.32% (inactive)
62 | O=C(O)c1ccc(N/N=C/c2ccc(OC(=O)c3cccc(Cl)c3)cc2)cc1 | 4.66% (inactive)
63 | COc1ccccc1N1CCN(/N=C/c2cccc(Cl)c2)CC1 | 0.195% (inactive)
64 | CC(Oc1ccccc1)C(=O)Nc1nc(-c2ccccn2)cs1 (configuration not stated) | -20% (inactive)
65 | O=C(Nc1nc(-c2ccccn2)cs1)c1ccccc1-n1cnnn1 | -19.8% (inactive)
66 | COc1ccc(C(=O)/C=C/Nc2ccccn2)cc1 | -25.4% (inactive)
67 | Cc1cc(C(=O)Nc2cccc(C(=O)O)c2)oc1C | -4.21% (inactive)
68 | O=C(Nc1ccc2nn(-c3ccccc3)nc2c1)c1ccco1 | 6.65% (inactive)
69 | Cc1cccc(NC(=O)c2ccc([N+](=O)[O-])o2)c1C | -47.8% (inactive)
70 | Cc1nc2ccc(NC(=O)c3ccco3)cc2nc1C | 14.5% (inactive)
71 | COc1ccc(C(=O)Nc2ccc3c(c2)OCCO3)cc1Br | -6.9% (inactive)
72 | CC(C)[C@H](NC(=O)OC(C)(C)C)c1nnc(S(=O)(=O)Cc2c(F)cccc2Cl)o1 | -37.9% (inactive)

Row | Structure (SMILES) | activity change, negative = inhibition
73 | CCOc1ccc(C(=O)N2CCc3ccccc32)cc1 | 3.7% (inactive)
74 | N#C/C(=C\c1cccs1)C(=O)NCC1CCCO1 (configuration not stated) | 1.37% (inactive)
75 | CN1CCN(CCCOc2ccc(-c3ccccc3)cc2)CC1 | 9.29% (inactive)
76 | Cc1ccc2oc(=O)n(CCCOc3ccccc3)c2c1 | 2.92% (inactive)
77 | CN(C)Cc1c(O)ccc2c1O/C(=C\C=C\c1ccccc1)C2=O | 7.22% (inactive)
78 | Cc1ccccc1OCc1nc2c3cnn(C)c3ncn2n1 | -4.86% (inactive)
79 | CC(=O)NC1=C(N(C)C2CCS(=O)(=O)C2)C(=O)c2ccccc2C1=O (configuration not stated) | -22.3% (inactive)
80 | CCCCC1C(=O)N(c2ccccc2)N(c2ccc(O)cc2)C1=O (configuration not stated) | -3.31% (inactive)
81 | O=C(COc1ccc2c(c1)CCC2)N1CCc2ccccc21 | 3.34% (inactive)
82 | O=C(Nc1ccccc1)NN(C(=O)CCl)c1ccccc1 | -29.5% (inactive)
83 | O=C(CCl)N(c1ccccc1)C1CCS(=O)(=O)C1 (configuration not stated) | -45.5% (inactive)
84 | CN(C)c1ccc(/C=N/N2CCN(c3ccccn3)CC2)cc1 | -17.2% (inactive)
85 | Cc1ccc(NC(=O)C2CCN(S(=O)(=O)c3c(C)noc3/C=C/c3ccco3)CC2)nc1 | -29% (inactive)
86 | CCN=c1scc(-c2ccco2)n1/N=C/c1ccc(O)cc1 | 4.77% (inactive)
87 | Cc1ccc(S(=O)(=O)Nc2cccc3cccnc23)cc1 | -32.9% (inactive)
88 | NC(=O)C1CCN(C2=C(NS(=O)(=O)c3ccc(Br)cc3)C(=O)c3ccccc3C2=O)CC1 | -17.1% (inactive)
89 | Cc1ccc(C(CNS(=O)(=O)c2ccc(Br)cc2)N2CCN(C)CC2)cc1 (configuration not stated) | -14.8% (inactive)
90 | O=C(/C=C/c1ccc2c(c1)OCCO2)c1ccccc1 | -1.96% (inactive)
91 | O=C(NC1=NCCS1)c1ccc(Cl)c(Cl)c1 | 3.67% (inactive)
92 | CC(C)c1ccc(C(=O)Nc2cccnc2)cc1 | 7.79% (inactive)
93 | O=C(NCc1ccccc1)NC1(C(=O)Nc2ccc3c(c2)OCCO3)CCCCC1 | 10.7% (inactive)
94 | COc1ccc(-n2cc(-c3ccc(C)cc3)[n+]3c2SCC3)cc1 | -25.4% (inactive)
95 | COc1cc(SC)ccc1C(=O)Nc1nc(C)cs1 | -42.4% (inactive)
96 | O=C(CSc1nc2ccccc2[nH]1)c1ccc2c(c1)OCO2 | 3.26% (inactive)

Row | Structure (SMILES) | activity change, negative = inhibition
97 | O=C(Nc1ccc(Br)cc1)c1ccc2c(c1)OCO2 | 9.74% (inactive)
98 | Cc1cccc(NC(=O)c2cnn(-c3ccccc3)c2C)c1C | -1.17% (inactive)
99 | CCc1nc2oc3ccc(C)cc3c(=O)c2cc1C(=O)OC | -4.11% (inactive)
100 | O=C(N/N=C/C(Cl)=C\c1ccccc1)c1cccs1 | -8.54% (inactive)
101 | O=C(NCc1ccco1)c1nc2c(nnn2Cc2ccccc2Cl)c(=O)[nH]1 | -9.09% (inactive)
102 | CCOc1ccc(N=C(C)C2=C(O)c3ccccc3C2=O)cc1 | -2.1% (inactive)
103 | Nc1nnc(/C=C/c2ccccc2Cl)s1 | 2.68% (inactive)
104 | O=C(NCC1CCCO1)c1cc(-c2ccc(Cl)cc2Cl)on1 (configuration not stated) | -6.27% (inactive)
105 | CS/C(N)=N/N=C/c1ccc2c(c1)OCO2 | -7.25% (inactive)
106 | CN(C)c1nc(-c2ccccn2)nnc1-c1ccccc1 | -15.3% (inactive)
107 | O=C(/C=C/c1ccc(Cl)c([N+](=O)[O-])c1)c1ccc(O)cc1 | -28.2% (inactive)
108 | O=C(c1ccc(S(=O)(=O)Cc2ccccc2Cl)c([N+](=O)[O-])c1)N1CCN(c2ccccn2)CC1 | -1.04% (inactive)
109 | COc1ccc(/C=C2\SC(=S)N(CCCC(=O)NNC(=O)c3ccccc3O)C2=O)cc1 | -9.93% (inactive)
110 | N#C/C(=C(/O)CCl)c1nc2ccccc2[nH]1 | -37.4% (inactive)
111 | COc1ccc(O)c(/C=N/NC(=O)c2ccc(CSc3nc(C)cc(C)n3)cc2)c1 | -19.8% (inactive)
112 | COc1nc(NC2CCCCC2)nc(NC(C)(C)C)n1 | -24.6% (inactive)
113 | O=C(CCCc1ccccc1)Nc1cccc(C(=O)O)c1 | 0.114% (inactive)
114 | CCOC(=O)c1[nH]cnc1N=Nc1c(O)ccc2ccccc12 | -27.8% (inactive)
115 | O=C1N=C(N2CCOCC2)S/C1=C\C=C/c1ccccc1 | 3.9% (inactive)
116 | Cc1nc(-c2ccccn2)sc1C(=O)Nc1ccc(F)cc1F | 2.39% (inactive)
117 | O=C(O)c1cc(N/N=C/C(Cl)=C/c2ccccc2)ccc1Cl | 6.59% (inactive)
